An excerpt weighted towards active compounds, which were near 9.2% of everything screened.
ELG1 genotox: induces genotoxicity in HEK293T cells with luciferase-tagged ELG1 | Potency, µM (top dose mostly 46 µM), inactives show top-dose activity change, positive = activation, hits mostly activators | hit rate 1.3% among 330,000 | HEK293T ELG1-luciferase reporter, luminescence, 16 h; note: % of control where 0% means no effect; nearly all actives have a fitted effect of over 60% in size
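Screening used a luciferase reporter fused to human ELG1 in HEK293T cells. Luminescence was read on a CCD plate imager after 16 hr exposure and 30 min ONE-Glo incubation.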
FLuc counter: firefly luciferase modulation, counter-screen for miR-21 project; P08659; purified FLuc, Km substrates, luminescence inhibition; Potency, µM (series often up to 57.5 µM), without a hit: top-dose activity change, negative = inhibition, actives largely listed as inhibitors; hit rate 6.9% among 360,000; AID 588342;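 note: plate controls were vehicle for no effect and reference inhibitor for full effect; nearly all actives have a fitted effect of over 55% in size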
Target sequence (P08659 whole entry, looked up): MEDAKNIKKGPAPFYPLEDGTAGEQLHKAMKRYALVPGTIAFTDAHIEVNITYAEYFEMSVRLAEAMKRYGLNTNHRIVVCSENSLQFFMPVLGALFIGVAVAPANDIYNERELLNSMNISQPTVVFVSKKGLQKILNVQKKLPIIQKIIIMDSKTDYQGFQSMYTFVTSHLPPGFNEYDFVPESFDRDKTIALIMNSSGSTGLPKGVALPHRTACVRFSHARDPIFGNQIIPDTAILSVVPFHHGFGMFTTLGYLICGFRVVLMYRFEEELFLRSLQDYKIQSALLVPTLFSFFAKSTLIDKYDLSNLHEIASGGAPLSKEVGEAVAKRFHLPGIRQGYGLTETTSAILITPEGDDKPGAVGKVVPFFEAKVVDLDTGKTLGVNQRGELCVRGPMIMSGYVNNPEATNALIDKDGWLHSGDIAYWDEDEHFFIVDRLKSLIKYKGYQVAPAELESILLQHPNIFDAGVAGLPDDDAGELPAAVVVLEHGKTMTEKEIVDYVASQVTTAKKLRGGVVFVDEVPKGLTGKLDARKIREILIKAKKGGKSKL
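Purified P. pyralis luciferase, 10 nM final, with Km-level 10 uM D-luciferin and 10 uM ATP in 50 mM Tris acetate pH 7.5, 10 mM Mg acetate, 0.01% Tween-20, 0.05% BSA; 6-point qHTS titration about 60 µM downward; luminescence read.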
SMN2 splice enh: enhancers of SMN2 splice variant expression | HEK293 SMN2-luciferase splicing reporter, luminescence, 30-36 h | Potency, µM (doses to about 46.1 µM), for inactives: at the highest dose activity change, positive = activation, actives largely listed as activators | hit rate 2.8% among 210,000 | AID 1458; note: % of control where 0% means no effect; nearly all actives have a fitted effect of over 55% in size
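HEK293 cells carry an SMN2 minigene-luciferase reporter in which exon 7 inclusion puts luciferase in frame. Cells were seeded at 2000 cells/well, attached for 10-12 hours, then exposed to compounds for 30-36 hours at 37C before ONE-Glo luminescence.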
Rab9 promoter act: Rab9 promoter activation | Huh7 Rab9 promoter-luciferase reporter, luminescence, 24 h | Potency, µM (series often up to 9.22 µM), without a hit: at the highest dose activation, negative = inhibition, actives largely listed as activators | AID 485297 | hit rate 2.8% among 320,000; note: % of control where 0% means no effect; nearly all actives have a fitted effect of over 60% in size
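Cell-based reporter: Huh7 stable for Rab9 promoter-driven luciferase, plated in reduced-serum medium with 10% FBS at 1500 cells/well, compound-treated 24 h at 37 °C, luminescence read after 10 min reagent.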
NPC1 promoter act: activates the NPC1 promoter; Huh7 NPC1 promoter luciferase reporter, 24 h; Potency, µM (top dose mostly 9.22 µM), for inactives: at the highest dose activation, most hits filed as activators; hit rate 2.4% among 320,000; note: % of control where 0% means no effect; nearly all actives have a fitted effect of over 60% in size
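Stably transfected Huh7 (NPC1 promoter→luciferase), 1500 cells/well in Opti-MEM + 10% FBS, 2 h settle, then compound 24 h at 37 °C. Luminescence after 10 min with Amplite reagent.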
ELG1 repair inh: blocks ELG1-dependent DNA repair in HEK293T cells. hit rate 2.3% among 330,000. Potency, µM (doses to about 46.1 µM), without a hit: at the highest dose activity change, negative = inhibition, hits mostly inhibitors. HEK293T ELG1-luciferase reporter, luminescence, 16 h; DNA damage induced by 5-fluorouridine; note: % is set by controls: 0 for no effect and ±100 for the full control effect; nearly all actives have a fitted effect of over 55% in size
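Cells (2,000 per well) received 5-fluorouridine plus test compound or DMSO and were incubated 16 hr at 37 °C, 5% CO2. Luciferase activity was read by luminescence 30 min after ONE-Glo addition; signal suppression marked inhibition of damage-induced ELG1 function.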
Numbers without * were called inactive; ? = inconclusive; nt = no result shown. Calls come from the whole dose curve; as a rule, active = well fitted curve in the direction sought with a large enough effect; inconclusive = small, poorly fitted or top-dose-only effect, or another doubt; inactive = no such curve, though single readings can be large; an effect the other way counts as inactive or inconclusive. Potency is the fitted concentration of half-maximal effect.

SMILES | ELG1 genotox | FLuc counter | SMN2 splice enh | Rab9 promoter act | NPC1 promoter act | ELG1 repair inh
N#Cc1ccc(CO/N=C/c2ccccc2)cc1 | ? | 24µM* | ? | ? | ? | ?
Cn1c(=O)c2c(-c3ccccc3)n3c(c2n(C)c1=O)C(c1ccc([N+](=O)[O-])cc1)Nc1ccccc1-3 (stereo not given) | nt | -4% | nt | nt | nt | nt
O=C(CN1C(=O)NC2(CCCCCCC2)C1=O)NCc1ccc(Cl)cc1 | 3% | nt | nt | nt | nt | 2%
CCOc1cc2sc(N3CCC(C(=O)Nc4cc(C)cc(C)c4)CC3)nc2cc1Br | nt | -1% | nt | nt | nt | nt
Cc1ccc(/C=C/c2nc3ccccc3s2)s1 | 0.52µM* | 0.3µM* | -18% | ? | 15% | ?
CC(=O)Nc1ccc(NC(=O)Nc2ccccc2C)cc1 | 3% | ? | nt | 4% | 11% | ?
CC1/C(=N/O)CC(c2ccccc2)NC1c1ccccc1 (stereo not given) | -6% | 1% | -20% | -1% | 1% | -3%
O=C(COc1cccc2ccccc12)Nc1nc2ccccc2[nH]1 | 1% | ? | 11% | -7% | -4% | -10%
COc1ccc2cnnc(SCC(=O)Nc3ccccc3)c2c1OC | 1% | -2% | -14% | -3% | 5% | ?
Cc1ccc(S(=O)(=O)N(C)C)cc1NC(=S)N1CCN(Cc2ccc3c(c2)OCO3)CC1 | -9% | -1% | -70% | -14% | -21% | 8.2µM*
O=C(Nc1ccc(NC(=O)C2CC2)nc1)c1cccc(F)c1 | 14% | ? | nt | 4.5µM* | ? | ?
O=C(COC(=O)c1ccc(-c2nnc(-c3ccccc3)o2)cc1)c1ccccc1 | ? | 4% | 2.8µM* | 0.56µM* | 0.56µM* | ?
Cc1ccc(NC(=O)CCSCCC(=O)Nc2ccc(C)c(C)c2)cc1C | 0% | 17µM* | -1% | -4% | -1% | -4%
Cc1ccc(C(=O)CC2(O)C(=O)N(Cc3ccccc3)c3ccc(Br)cc32)cc1 (stereo not given) | nt | -5% | nt | nt | nt | nt
CC1(C)Cc2ccccc2-c2nnc(SCC(=O)N3CCN(c4ccccc4)CC3)n21 | -19% | 6% | nt | 2% | 1% | 15µM*
COc1ccccc1Nc1nn2c(=O)c3ccc(C(=O)N4CCC(C)CC4)cc3nc2s1 | -8% | -19% | nt | -5% | -9% | 15µM*
CCOc1ccc2c(c1)c(=O)c(C(=O)c1ccccc1)cn2Cc1ccccc1 | nt | -1% | 4% | nt | nt | nt
NC(=O)C1(NC(=O)[C@@H]2CC3(CC(c4cccc(NC(=O)[C@@H]5CCC(=O)N5)c4)=NO3)CN2C(=O)c2ccccc2)CC1 (stereo not given in full) | 0% | -2% | -10% | 6% | 2.2µM* | 14%
COc1ccc(/C=N/NC(=O)c2ccccc2O)cc1CSc1ccccn1 | 3% | 19µM* | 3% | -10% | 1% | 12%
NC(=O)c1cnn(-c2cc(Oc3ccccc3)ncn2)c1N | ? | ? | nt | 2.5µM* | 3.2µM* | ?
O=C(CCCn1c(=O)c2cccn2c2ccccc21)NCCc1ccc(Cl)cc1 | nt | 3.8µM* | nt | nt | nt | nt
CCn1c(=O)c2cc(C(=O)N3CCN(C)CC3)sc2c2ccccc21 | -5% | 1% | -1% | -2% | -1% | ?
Cc1cccn2cc(-c3ccc(F)cc3)cc12 | 9% | ? | 2% | 10% | 1% | 18%
CCOc1ccc(C(c2c(C)[nH]n(-c3ccccc3)c2=O)c2c(C)[nH]n(-c3ccccc3)c2=O)cc1OC | nt | 3µM* | -1% | nt | nt | nt
CSc1nc(-c2ccccc2F)c(C#N)c(=O)n1C | -8% | 0% | -1% | 3% | -3% | 18%
SMILES | ELG1 genotox | FLuc counter | SMN2 splice enh | Rab9 promoter act | NPC1 promoter act | ELG1 repair inh
Brc1ccc2c(c1)OCCOCCOc1cc(Br)ccc1OCCOCCOCCO2 | -51% | 2% | -29% | -28% | -14% | 21µM*
CN(C)/C=N/c1nc(-c2ccc3c(c2)OCO3)cs1 | ? | 17µM* | 14µM* | 3.5µM* | 4µM* | ?
CCCCC1(C)OC(=O)C(=Cc2ccc(-c3ccc(Cl)c(C(=O)O)c3)o2)C(=O)O1 (stereo not given) | 0% | ? | nt | -2% | 3% | 6%
CC1CCN(CCNC(=O)c2ccc(Cn3c(SCc4ccccc4)nc4cccnc43)cc2)CC1 | nt | 12µM* | 2% | nt | nt | nt
C/C1=C2N=C(/C=C3N=C(/C(C)=C4\[N-]C(C)(C5N=C1C(C)(CCC(=O)NCC(C)OP(=O)([O-])O[C@H]1C(O)C(n6cnc7cc(C)c(C)cc76)O[C@@H]1CO)C5CC(N)=O)C(C)(CC(N)=O)C4CCC(N)=O)C(C)(CC(N)=O)C\3CCC(N)=O)C(C)(C)C/2CCC(N)=O.[CH2-]C1OC(n2cnc3c(N)ncnc32)C(O)C1O.[Co] (stereo not given in full) | nt | nt | -41% | nt | nt | nt
CCn1c(SCC(=O)NC2CCCCC2)nnc1-c1ccco1 | 5% | 1% | nt | 0% | 3% | ?
COc1ccc(S(=O)(=O)Nc2cc(-c3cn4ccccc4n3)ccc2C)cc1 | nt | ? | 8% | nt | nt | nt
Cc1ccc(Cl)c(N/C=C/C(=O)c2ccccc2)c1 | 9.2µM* | 1.1µM* | nt | ? | ? | ?
Cc1ccc(NC(=O)COc2ccc(CCO)cc2-n2nc3ccccc3n2)cc1C | -5% | 2% | -21% | -7% | -1% | 18µM*
CCOc1cccc(CC(=O)NCc2ccc3c(c2)CCN3C(C)=O)c1OCC | nt | 4% | nt | nt | nt | nt
Oc1cccc(/C=N/N2CCCCC2)c1O | ? | 9.5µM* | nt | -16% | -3% | ?
COc1ccc(CCNC(=O)C(CC(C)C)N2Cc3ccccc3C2=O)c(OC)c1OC (stereo not given) | nt | 4% | nt | nt | nt | nt
O=C(Nc1ccc2c(c1)OCO2)c1noc2c1CCCCC2 | ? | 2.1µM* | 5.6µM* | 0.45µM* | 0.56µM* | ?
COc1ccc(C2=NN3C(C2)c2ccccc2OC3c2cccs2)cc1 (stereo not given) | ? | ? | nt | 23% | 15% | ?
COc1ccc(N2CCN(C(=O)c3ccc4c(c3)CCN4S(C)(=O)=O)CC2)cc1 | nt | 3% | -4% | nt | nt | nt
COc1ccc(CCNc2nc(SCc3ccccc3Cl)nc3ccccc23)cc1OC | nt | -1% | nt | nt | nt | nt
O=C(Nc1c2c(nn1-c1ccccc1)CS(=O)C2)c1ccco1 (stereo not given) | 4% | 4% | nt | 0% | -1% | 13%

Source: PubChem BioAssay
